{"source": "PubChem BioAssay AID1345082", "about": "(National Center for Advancing Translational Sciences (NCATS), 2018)", "note": "“And” between values parts separate entries of the source, which are not always exact repeats. Identical values can stand only once. The campaign covered roughly 94,000 compounds. About 4,000 (4.3%) were called active. Inconclusive results (about 29%) are left out. The sample as a whole holds a higher share of actives than the screen did. Unmarked numbers belong to inactive results. The call rests on the fitted dose curve; in most records, active means well fitted inhibition curve with a large enough effect; inconclusive means small, poorly fitted or top-dose-only effect; inactive means no such curve, though single readings can be large or run the other way. On the % scale 0 is the no-effect control and ±100 the full control effect; potency means the concentration at half of the fitted maximal effect.", "data": [{"experiment": "Cytotoxic Profiling in NIH 3T3 Cell Line of Diverse Libraries Using Quantitative High-Throughput Screening; further: nearly all actives have a fitted effect of over 55% in size", "conditions": "NIH 3T3 viability, CellTiter-Glo ATP luminescence, 48-72 h; series mostly up to 96.7 µM; activity change, negative = cytotoxicity: at the top concentration", "summary_of_the_method": "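Mouse fibroblast NIH 3T3 cells, 400 per well, received compound via pintool and were incubated for 48 or 72 hr prior to CellTiter-Glo ATP luminescence measurement.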", "values": [{"smiles": "O=C(Cc1ccccc1)Nc1ccc([C@@H](O)[C@H]2COCC(=O)N2)cc1", "outcome": "inactive"}, {"smiles": "O=C1NCc2ccccc2CC12CCN(CC1CCCCC1)C2", "note": "(configuration not stated)", "activity change, negative = cytotoxicity": "-13.4%"}, {"smiles": "CCCCOC(=O)c1ccc(NC(=O)c2c(OC)cc(=O)n3c2CCCC3)cc1", "activity change, negative = cytotoxicity": "-8.34%"}, {"smiles": "COc1ccc(C(=O)N2CCN(C(=O)Nc3cccc(OC)c3)C[C@@H]2C(=O)N[C@H]2CCCNC2=O)cc1", "outcome": "inactive"}, {"smiles": "COc1ccc(-c2nc3ccncc3[nH]2)cc1", "Potency": "10 µM (active) and 17.8 µM (active)"}, {"smiles": "CN(C)CCNC(=O)C(C)(C)Oc1nn(Cc2cccc(Cl)c2)c2ccccc12", "Potency": "10 µM (active)"}, {"smiles": "CC1=C[C@@H](CNC2CCN(C)CC2)[C@H](C(C)C)C[C@H]1Cc1nc2ccccc2[nH]1", "Potency": "35.5 µM (active)"}, {"smiles": "COc1ccc(-c2ccc3c(c2)C(=O)N2CCN(C(=O)CC(C)(C)C)C[C@@H]2C(=O)N3)c(OC)c1", "activity change, negative = cytotoxicity": "-6.29%"}, {"smiles": "CNC(=O)[C@@H]1[C@H]2CN(C3CCCCCC3)CCN2C[C@H]1c1ccccc1", "activity change, negative = cytotoxicity": "-42.5%"}, {"smiles": "COC(=O)[C@@H]1C[C@@H](NC(=O)c2ccc(-c3nnn(C)n3)cc2)CN1C", "activity change, negative = cytotoxicity": "0.0956%"}, {"smiles": "CCn1cc(C(=O)N2CC(COC)C3(CCNCC3)C2)cn1", "note": "(configuration not stated)", "activity change, negative = cytotoxicity": "-10.5%"}, {"smiles": "CC1(c2ccccc2)N(Cc2ccccc2F)C(=O)OC12CCN(Cc1c[nH]c3ccccc13)CC2", "note": "(configuration not stated)", "Potency": "17.8 µM (active)"}, {"smiles": "COc1ccc(-c2cccc(C(=O)NC3CC3)c2)nn1", "activity change, negative = cytotoxicity": "-28.6% [at 138 µM]"}, {"smiles": "CC/C=C/CC(=O)N1CCC2(CCN(Cc3cccnc3)CC2)C(CO)C1", "note": "(configuration not stated)", "activity change, negative = cytotoxicity": "3%"}, {"smiles": "O=C(NCCOc1ccccc1)c1nc2c(o1)CCN(CC1CCCCC1)CC2", "Potency": "79.4 µM (active)"}, {"smiles": "CC1=C[C@@H](CC#N)[C@H](C(C)C)C[C@H]1CC(=O)N1CCN(C)CC1", "activity change, negative = cytotoxicity": "-19.7% [at 174 µM]"}, {"smiles": "O=C(Cc1cccc(F)c1)Nc1cnc(-c2cccnc2)nc1", "activity change, negative = cytotoxicity": "-21.8%"}, {"smiles": "CC(C)c1ccc(CNC(=O)CCn2ccn3nc4c(c3c2=O)CCCC4)cc1", "activity change, negative = cytotoxicity": "-28.9%"}, {"smiles": "Cn1c(=O)n(C)c2cc(S(=O)(=O)N[C@@H]3CCOC[C@H]3O)ccc21", "activity change, negative = cytotoxicity": "4.94%"}, {"smiles": "O=C(NCc1nc(-c2cccc(F)c2)c(-c2ccccn2)[nH]1)[C@@H]1CCCN1", "activity change, negative = cytotoxicity": "-3.54%"}, {"smiles": "CC1=C[C@@H](CNC(=O)NC(C)C)[C@H](C(C)C)C[C@H]1Cc1nnc(-c2ccncc2)o1", "Potency": "56.2 µM (active)"}, {"smiles": "CCOc1ccc(NC(=O)Cn2c(N3CCOCC3)nc(COC)cc2=O)cc1", "activity change, negative = cytotoxicity": "-25%"}, {"smiles": "Cc1ccc(OCc2nc(C3CCN(C(=O)c4c5c(nc6ccccc46)CCCC5)CC3)no2)cc1", "activity change, negative = cytotoxicity": "-25.4%"}, {"smiles": "CC(=O)N1CCCC(c2nn(-c3ccccc3)c(=O)[nH]2)C1", "note": "(configuration not stated)", "activity change, negative = cytotoxicity": "-15.9% [at 138 µM]"}, {"smiles": "CCc1cc(N2CCN(CC3(O)CCCNC3)CC2)ncn1", "note": "(configuration not stated)", "activity change, negative = cytotoxicity": "1.73%"}, {"smiles": "Cc1ccc(CNC(=O)[C@@H]2COCC(=O)N2Cc2ccc(F)cc2)cc1", "activity change, negative = cytotoxicity": "-23.1%"}, {"smiles": "Cc1noc(C)c1[S+](=O)([O-])N1CCC2(CC1)C(=O)NN=C2c1cccnc1", "activity change, negative = cytotoxicity": "-26.3%"}, {"smiles": "CC(=O)N1CCC2(CC1)CN(C(=O)Cc1cccc(Cl)c1)CCO2", "activity change, negative = cytotoxicity": "3.86%"}, {"smiles": "COc1ccc(S(=O)(=O)N2CCCC(Cn3cnc4cccnc43)C2)cc1", "note": "(configuration not stated)", "activity change, negative = cytotoxicity": "-22.5%"}, {"smiles": "Cc1ccc(CN2CCNC(=O)C2CC(=O)NC2(CO)CCCC2)cc1", "note": "(configuration not stated)", "activity change, negative = cytotoxicity": "-0.757%"}, {"smiles": "Cc1cccc(C)c1NC(=O)N(C)CC1CCOCC1", "outcome": "inactive"}, {"smiles": "CCn1ncnc1CN1CCC2(CC1)CC(C(=O)O)N(C(C)=O)C2", "note": "(configuration not stated)", "activity change, negative = cytotoxicity": "-11%"}, {"smiles": "CNC(=O)c1cn2c(n1)CN(C(C)=O)CC2", "outcome": "inactive [at 174 µM]"}, {"smiles": "COc1ccc(F)cc1S(=O)(=O)N1[C@@H]2CC[C@H]1CC(NC(=O)c1ccc(F)cc1)C2", "note": "(some centres not stated)", "activity change, negative = cytotoxicity": "-23.8%"}, {"smiles": "COc1ccc(CNC(=O)C[C@@H]2CCNC[C@@H]2Cc2cc(-c3ccc(C(C)(C)C)cc3)on2)cc1OC", "Potency": "25.1 µM (active)"}, {"smiles": "CCC(=O)N1Cc2ccccc2CC2(CCN(Cc3ccc(OC)cc3)C2)C1", "note": "(configuration not stated)", "activity change, negative = cytotoxicity": "-13.7%"}, {"smiles": "CC1(C(=O)NCc2ccc3c(c2)OCO3)CCc2cnc(NCc3ccccc3)nc21", "note": "(configuration not stated)", "Potency": "3.16 µM (active)"}, {"smiles": "CCn1cc(Cl)c(C(=O)N2CCCn3cc(-c4ccccc4)nc32)n1", "activity change, negative = cytotoxicity": "-11.8%"}, {"smiles": "CCn1ccc(C(=O)NC2CCCN(c3cc(-c4ccc(F)cc4)[nH]n3)C2)n1", "note": "(configuration not stated)", "activity change, negative = cytotoxicity": "-20.8%"}, {"smiles": "O=C1Cc2c(-c3ccc(CO)cc3)n[nH]c2CN1CC1CCOCC1", "Potency": "79.4 µM (active)"}, {"smiles": "O=C(c1ccc(F)c(F)c1)N1CCC([C@@H]2CNC[C@H]2CO)CC1", "activity change, negative = cytotoxicity": "-0.844%"}, {"smiles": "O=C(NCc1nc(-c2ncccn2)no1)[C@H]1CNC[C@@H](C(=O)N2CCCC2)C1", "activity change, negative = cytotoxicity": "-8.69%"}, {"smiles": "COC(=O)C1CCN(C(=O)CC[C@H]2CNC(=O)[C@@H]3[C@@H](CCN3Cc3cccs3)N2C)CC1", "activity change, negative = cytotoxicity": "-16%"}, {"smiles": "COC(=O)[C@@H]1C[C@H](NC(=O)c2c(Cl)cccc2Cl)CN1C", "activity change, negative = cytotoxicity": "0.966%"}, {"smiles": "O=C(O)CCn1ncc2cc(OC3CCN(C(=O)C4CCCC4)CC3)ccc21", "Potency": "44.7 µM (active)"}, {"smiles": "COc1ccc(CCNC(=O)c2nnn3cc(-c4ccccc4)[nH]c(=O)c23)cc1OC", "activity change, negative = cytotoxicity": "-24.9%"}, {"smiles": "Cc1c[nH]c(CN2CCCC(CCc3ccc(F)cc3F)C2)c(C)c1=O", "note": "(configuration not stated)", "Potency": "50.1 µM (active)"}]}]}
